Bioassay records: PubChem BioAssay, National Center for Advancing Translational Sciences (NCATS)
JMJD2A Tudor inh: blocks the human JMJD2A Tudor domain; hit rate 4.4% among 390,000; AID 504339; AlphaScreen JMJD2A-Tudor / H3K4me3 peptide binding; O75164; Potency, µM (top dose mostly 114 µM), hits mostly inhibitors; note: nearly all actives have a fitted effect of over 50% in size
BAZ2B block: inhibitors of human BAZ2B bromodomain; Q9UIF8; AlphaScreen BAZ2B-H3K14Ac peptide displacement; Potency, µM (highest dose often 114 µM), actives largely listed as inhibitors; hit rate 4.4% among 360,000; AID 504333; note: nearly all actives have a fitted effect of over 60% in size
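AlphaScreen displacement: compounds (up to 110uM) incubated 30 min at room temperature with a preformed 50 nM BAZ2B/50 nM biotinylated H3K14Ac peptide complex in PBS pH 7.4 with Tween-20. Donor and acceptor beads at 10 ug/mL final added, 20 min light-protected before reading.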
GLS inhibitor: glutaminase GLS (human) inhibition; O94925; GLS enzymatic activity, qHTS titration; Potency, µM (series often up to 45.5 µM), hits mostly inhibitors; hit rate 0.21% among 410,000; AID 624170
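hKGA in 45 mM KH2PO4 pH 8.2, 0.02% Tween-20 with pin-transferred compounds; 1 mM L-glutamine (stock) plus glutamate oxidase/HRP/Amplex Red coupling added. Fluorescence read initially and after 30 min at RT.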
G9a block: inhibitors of human histone lysine methyltransferase G9a | G9a H3K9 monomethylation, AlphaScreen, 2 h | Potency, µM (highest dose often 102 µM), actives largely listed as inhibitors | hit rate 8.8% among 350,000 | Q96KQ7; note: nearly all actives have a fitted effect of over 75% in size
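Enzyme 20 nM + cpd, 15 min RT; add b-H3K9 pep 500 nM / SAM 20 uM; 2 h RT; anti-H3K9me1 Ab 0.5 ug/mL + SA donor / anti-rabbit acceptor beads 20 ug/mL each, 10 min; AlphaScreen read.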
HP1b chromo inh: blocks HP1-beta chromodomain binding to methylated histone tails; hit rate 0.56% among 390,000; AlphaScreen HP1-beta / biotin-H3K9me3 peptide binding; P83916; Potency, µM (highest dose often 114 µM), usual class: inhibitors; note: nearly all actives have a fitted effect of over 70% in size
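HP1-beta protein (50 nM final) preincubated 30 min at room temperature with biotinylated H3(1-18)K9me3 peptide (50 nM) in PBS pH 7.4, 0.01% Tween-20, then compound added for 30 min. AlphaScreen streptavidin donor/nickel chelate acceptor beads (10 ug/mL final), 30 min dark, luminescence read.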
A number is an active result; [ ] = another dose, or the depositor's remark. Hits are enriched below; roughly 10% of the tested compounds scored in any of these assays. Calls come from the whole dose curve; as a rule, active = well fitted curve in the direction sought with a large enough effect; inconclusive = small, poorly fitted or top-dose-only effect, or another doubt; inactive = no such curve, though single readings can be large; an effect the other way counts as inactive or inconclusive.

How did Cc1ccc(C(=O)NC(=S)Nc2c(C)ccc3nsnc23)cc1 do in these assays?
JMJD2A Tudor inh: inactive; BAZ2B block: inactive; GLS inhibitor: inactive; G9a block: 11.2µM; HP1b chromo inh: inactive

Results for CC1=C(\C=C/C(C)=C/C=C\C(C)=C\C(=O)O)C(C)(C)CCC1 ?
G9a block: 10µM

How did O=C(/C=C/c1ccccc1F)c1cccc([N+](=O)[O-])c1 do in these assays?
JMJD2A Tudor inh: inconclusive; BAZ2B block: inconclusive; GLS inhibitor: inactive; G9a block: 28µM; HP1b chromo inh: inactive

Results for COc1ccc(/C=C2/SC(=O)N(CC(O)Cn3c4ccccc4c4ccccc43)C2=O)cc1 (centres undefined) ?
JMJD2A Tudor inh: 79µM; BAZ2B block: inactive; GLS inhibitor: inactive; G9a block: inactive; HP1b chromo inh: inactive

How did Fc1ccccc1/C=N/n1cc(-c2ccccc2)[nH]c1=S do in these assays?
JMJD2A Tudor inh: 13µM; BAZ2B block: inactive; GLS inhibitor: inactive; G9a block: inconclusive; HP1b chromo inh: inactive

Results for CC1CN(c2nnc(NC(=O)c3ccccc3)s2)CC(C)O1 (centres undefined) ?
JMJD2A Tudor inh: inactive; BAZ2B block: inactive; GLS inhibitor: inactive; G9a block: 56µM; HP1b chromo inh: inactive

What do the screens show for `O=C(CSc1ccc2nnc(-c3ccncc3)n2n1)Nc1ccc2c(c1)OCO2`?
JMJD2A Tudor inh: inactive; BAZ2B block: inactive; GLS inhibitor: inactive; G9a block: 31.6µM; HP1b chromo inh: inactive

How did COc1ccc(Cn2ccnc2SCC(=O)Nc2ccccc2OC)cc1 do in these assays?
JMJD2A Tudor inh: inconclusive; BAZ2B block: inconclusive; GLS inhibitor: inactive; G9a block: 45µM; HP1b chromo inh: inactive

What do the screens show for `CCN=c1scc(-c2ccc3c(c2)NC(=O)CO3)n1N=C1CCCC1`?
JMJD2A Tudor inh: inconclusive; BAZ2B block: 50µM; GLS inhibitor: inactive; G9a block: inconclusive; HP1b chromo inh: inconclusive

How did COc1ccc(S(=O)(=O)N2C[C@H]3CON(C)[C@H]3C[C@H]2c2ccc(-c3cccc(F)c3)cc2)cc1 do in these assays?
GLS inhibitor: inactive

What do the screens show for `CN(CC(=O)Nc1ccc(S(N)(=O)=O)cc1)Cc1ccccc1F`?
JMJD2A Tudor inh: inactive; BAZ2B block: inactive; GLS inhibitor: inactive; G9a block: inactive; HP1b chromo inh: inactive

Results for O=C1C(=Cc2ccco2)CCC1=Cc1ccco1 ?
JMJD2A Tudor inh: 3.16µM; GLS inhibitor: inactive; HP1b chromo inh: 3.55µM

How did O=C(c1cc2c(c(-c3cccc(-c4ccncc4)c3)n1)[C@H](CCO)N(C(=O)c1ccc3c(c1)OCO3)C2)N1CCOCC1 do in these assays?
GLS inhibitor: inactive

How did Cc1ccc(-c2n[nH]c(=S)n2/N=C/C=C/c2ccccc2[N+](=O)[O-])cc1 do in these assays?
JMJD2A Tudor inh: inactive; BAZ2B block: inconclusive; GLS inhibitor: inconclusive; G9a block: 0.28µM; HP1b chromo inh: inconclusive

How did Nc1nonc1-n1nnc(C(=O)N/N=C\c2cccc(Cl)c2)c1CN1CCOCC1 do in these assays?
JMJD2A Tudor inh: inactive; BAZ2B block: inactive; GLS inhibitor: inactive; G9a block: 40µM; HP1b chromo inh: inactive

How did CCCCn1c(SCC(=O)c2ccc(OCC)cc2)nc2cc(S(N)(=O)=O)ccc21 do in these assays?
JMJD2A Tudor inh: inconclusive; BAZ2B block: inactive; GLS inhibitor: inactive; G9a block: inconclusive; HP1b chromo inh: inactive

How did Cc1ccc(/C=C/C(=O)c2ccccc2O)cc1 do in these assays?
JMJD2A Tudor inh: inactive; BAZ2B block: inconclusive; GLS inhibitor: inactive; HP1b chromo inh: inconclusive

Results for O=C(CCn1nc(-c2ccc(Cl)cc2)ccc1=O)N1CCN(c2ccccn2)CC1 ?
JMJD2A Tudor inh: inactive; BAZ2B block: inactive; GLS inhibitor: inactive; G9a block: inconclusive; HP1b chromo inh: inactive

What do the screens show for `COc1ccccc1-c1cnc(C(O)c2ccc(SC)cc2)[nH]1` (centres undefined)?
GLS inhibitor: inactive

Results for O=C(c1ccc(CSc2nc3ccncc3[nH]2)cc1)N1CCCCC1 ?
JMJD2A Tudor inh: 20µM; BAZ2B block: 79µM; GLS inhibitor: inactive; G9a block: 25µM; HP1b chromo inh: inconclusive

What do the screens show for `c1cc2c3c(cccc3c1)C(N1CCOCC1)=N2`?
JMJD2A Tudor inh: inactive; BAZ2B block: inactive; GLS inhibitor: inactive; HP1b chromo inh: inactive

Results for Cc1ccc(C)c(N2CCN(C(=O)c3cc4ccccn4n3)CC2)c1 ?
JMJD2A Tudor inh: inactive; BAZ2B block: inactive; GLS inhibitor: inactive; G9a block: 50µM; HP1b chromo inh: inactive

Results for CC1CCc2c(sc(NC(=O)c3cccs3)c2C(=O)O)C1 (centres undefined) ?
JMJD2A Tudor inh: inactive; BAZ2B block: inactive; GLS inhibitor: inconclusive; G9a block: inactive[2.33 µM]; HP1b chromo inh: inactive

How did COc1ccc(Cl)cc1NC(=S)N(Cc1ccccc1C)CC1CCC(C(=O)O)CC1 (centres undefined) do in these assays?
JMJD2A Tudor inh: inactive; BAZ2B block: inactive; GLS inhibitor: inactive; G9a block: 28µM; HP1b chromo inh: inactive

What do the screens show for `Cc1cccc(N2CCN(C(=O)C3CCN(c4ncnc5c4nc4n5CCCCC4)CC3)CC2)c1C`?
JMJD2A Tudor inh: inconclusive; BAZ2B block: inconclusive; GLS inhibitor: inactive; G9a block: inactive; HP1b chromo inh: inactive

What do the screens show for `C/C(=N\NC(=O)c1ccccc1O)c1cccs1`?
JMJD2A Tudor inh: inactive; BAZ2B block: inactive; GLS inhibitor: inactive; G9a block: inactive; HP1b chromo inh: inactive

Results for C/C(CC(=O)NCc1ccc(F)cc1)=N\NC(N)=S ?
JMJD2A Tudor inh: inconclusive; BAZ2B block: inconclusive; GLS inhibitor: inactive; G9a block: inconclusive; HP1b chromo inh: inconclusive

Results for Cc1cccc(Cc2nnc(CCC(=O)NCc3ccncc3C)o2)c1 ?
JMJD2A Tudor inh: inconclusive; BAZ2B block: inactive; GLS inhibitor: inactive; G9a block: inactive; HP1b chromo inh: inactive

What do the screens show for `CC(=O)Nc1ccc(NC(=O)c2ccc(OCc3c(C)noc3C)cc2)cc1`?
JMJD2A Tudor inh: inactive; GLS inhibitor: inactive; HP1b chromo inh: inactive

Results for COCCOC(=O)c1nccnc1C(=O)Nc1ccc(S(=O)(=O)N2CCOCC2)cc1 ?
JMJD2A Tudor inh: inactive; BAZ2B block: inactive; GLS inhibitor: inactive; G9a block: inactive; HP1b chromo inh: inactive

Results for O=C(NCc1ccccn1)c1ccc(Cl)c(S(=O)(=O)Nc2ccccc2C(=O)NCc2ccccn2)c1 ?
JMJD2A Tudor inh: inactive; BAZ2B block: inactive; GLS inhibitor: inactive; G9a block: 50µM; HP1b chromo inh: inactive

Results for Cc1cc(C)c(C(=O)C(C)OC(=O)c2ccccn2)cc1C (centres undefined) ?
JMJD2A Tudor inh: 50µM; BAZ2B block: 79µM; GLS inhibitor: inactive; G9a block: inconclusive; HP1b chromo inh: inactive
